This passage reports inhibition results from PubChem BioAssay AID720486 (Milwaukee Institute for Drug Discovery, 2013).

The other results are listed elsewhere or left out. Calls of active or inactive are those of the source.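 Rule for the calls: active = inhibition of at least 50%; inactive = the rest.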

The target of this experiment is Single-stranded DNA-binding protein (Escherichia coli (strain K12)) (UniProt P0AGE0). Put plainly: E. coli SSB-DNA binding inhibitors, counter-screen for HCV NS3 helicase inhibitor project, biochemical, fluorescence polarization, selected ChemBridge compounds (AID 720486).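 Note: displacers lower Cy5 polarization so higher inhibition means more SSB displaced.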 The note with it: E. coli SSB binding Cy5-dT15, fluorescence polarization; at 100 µM; stronger effect = higher value. Background: The purpose of a counterscreen is to sort out artefacts and off-target activity.
Single-stranded DNA-binding protein (Escherichia coli (strain K12)), sequence (P0AGE0 whole entry, looked up): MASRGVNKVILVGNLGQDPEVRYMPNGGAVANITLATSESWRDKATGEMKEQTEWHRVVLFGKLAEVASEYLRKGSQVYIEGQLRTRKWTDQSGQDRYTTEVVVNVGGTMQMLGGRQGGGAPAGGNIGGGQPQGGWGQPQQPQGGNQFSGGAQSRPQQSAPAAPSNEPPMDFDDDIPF
Usually inhibition stands for the change of the read-out against control, counted positive when it falls. With `N#Cc1c(N)nc2sc(C(=O)Nc3ccccc3)c(N)c2c1-c1ccco1`, the inhibition is 16.3% (inactive).

`Cc1ccc(C(=O)NCCNc2ccc([N+](=O)[O-])cc2)cc1`: the inhibition is 34.5% (inactive).

Regarding `COc1ccc(N2C(=O)C=CC2=O)c([N+](=O)[O-])c1`, the inhibition was -5.58% (inactive).

As for `COc1ccc(C(=O)Oc2ccc3oc(=O)cc(C)c3c2)cc1OC`, the inhibition was 12.6% (inactive).

As to `O=C1NC(=O)C(=Cc2cc([N+](=O)[O-])cc(Br)c2O)C(=O)N1`, the inhibition was 51.5% (active).

With `COc1cc(/C(O)=C(\C#N)c2nc3ccccc3n2C)cc(OC)c1OC`, the inhibition is 10.2% (inactive).

As for `O=C(NC(=S)Nc1ccc(-c2nc3cc(Cl)ccc3o2)cc1)c1ccco1`, the inhibition is 19.9% (inactive).

With `O=c1c2c(nc3cc(-c4cccc(F)c4)[nH]n13)CCS2`, the inhibition was 84.2% (active).

Consider `CCN(CC)c1ccc(C=C2C(=O)N(C)C(=O)N(C)C2=O)c(O)c1`, for which the inhibition is 30.8% (inactive).

Take `Cc1ccc(C(=O)C[n+]2cc(-c3ccccc3)n3c2CCCCC3)cc1`: the inhibition is 5.34% (inactive).

Turning to `COc1cc(C=C2C(=O)NC(=O)NC2=O)ccc1OCCOc1ccc([N+](=O)[O-])cc1`, the inhibition is 19.9% (inactive).

On to `CC(C)(C)N1C(=O)NC(=O)C(=Cc2cccs2)C1=O`, for which the inhibition is 11.4% (inactive).

As for `CCOc1ccc(C=C2C(=O)NC(=O)NC2=O)cc1Cl`, the inhibition is 19.9% (inactive).

Take `C=CCN1C(=O)/C(=C\c2cc(OC)c(O)c([N+](=O)[O-])c2)C(=O)NC1=S`: the inhibition is 98.8% (active).

Regarding `CCN(CC)c1ccc(NC(=O)/C(=C\c2ccccc2)NC(C)=O)cc1`, the inhibition was 55.1% (active).
